Assay [1] can be described thus: qHTS assay to identify small molecule antagonists of the estrogen related receptor (ERR) signaling pathway from Tox21 library - cell viability counter screen (AID 1224834). Note: nearly all actives have a fitted effect of over 30% in size. The method in brief:
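Cytotoxicity of test substances is gauged in the same ERR cells used for the antagonist screen, after 17.5 h of compound treatment at 37 C, by CellTiter-Fluor fluorescence measured after 30 min.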

Assay [2] has as its target Luciferin 4-monooxygenase (Photinus pyralis) (UniProt P08659). As to the kind of experiment: qHTS assay to identify small molecule inhibitors of firefly luciferase (AID 1224835). Note: nearly all actives have a fitted effect of over 25% in size. Note: potency is the fitted concentration of half-maximal effect. The method, boiled down: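 Quantitative HTS format; KM concentrations of both substrates. Purified P. pyralis FLuc activity quantified from luminescence images.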
Assay [3] can be described thus: qHTS assay to identify small molecule agonists of the constitutive androstane receptor (CAR) signaling pathway - cell viability counter screen (AID 1224836). Note: nearly all actives have a fitted effect of over 45% in size. The method in brief: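 Viability read-out: CellTiter-Fluor fluorescence after 23 h compound exposure at 37 C/5% CO2 in double-stable HepG2-CYP2B6-hCAR cells, with PK11195 present at 0.75 uM final; compounds tested in 15-point titration.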
Background: In qHTS, concentration-response curves come from the screen itself.

A short description of assay [4]: qHTS assay to identify small molecule antagonists of the constitutive androstane receptor (CAR) signaling pathway - cell viability counter screen (AID 1224837). Note: nearly all actives have a fitted effect of over 45% in size. The method, boiled down:
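Multiplexed cytotoxicity read-out for the CAR antagonist screen: double-stable HepG2-CYP2B6-hCAR cells co-treated with 50 nM CITCO (final) and compound over 15 concentrations, incubated 23 hr, then assessed by CellTiter-Fluor fluorescence.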

Assay [5] deals with Nuclear receptor subfamily 1 group I member 3 (Homo sapiens) (UniProt Q14994). As to the kind of experiment: qHTS assay to identify small molecule antagonists of the constitutive androstane receptor (CAR) signaling pathway (AID 1224838). Note: nearly all actives have a fitted effect of over 40% in size. The method, boiled down:
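Compounds were titrated across 15 concentrations onto HepG2 cells double-stably expressing hCAR and a CYP2B6-2.2kb reporter, together with 50 nM CITCO (final). After 24 h at 37 C, luciferase activity was measured by luminescence.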

For assay [6] the target is unchanged. As to the kind of experiment: qHTS assay to identify small molecule agonists of the constitutive androstane receptor (CAR) signaling pathway (AID 1224839).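 Note: HepG2 cells stably carrying human CAR and a CYP2B6 luciferase reporter; nearly all actives have a fitted effect of over 15% in size.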 The method in brief:
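Luminescence read-out (ONE-Glo, 30 min, room temperature) from double-stable HepG2-CYP2B6-hCAR cells exposed 24 h to 15-point compound series in presence of 0.75 uM PK11195 final.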

Assay [7] is described as follows: qHTS assay to identify small molecule antagonists of the estrogen related receptor signaling pathway with the pleiotropic PPARgamma coactivator (PGC) from Tox21 10K library - cell viability counter screen (AID 1224840; active = well fitted cell-killing curve with a large enough effect in the repeat runs, not every such curve was filed as active; note: nearly all actives have a fitted effect of over 40% in size). The method, boiled down:
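Step one, plate 2,000 PGC/ERR cells per well; step two, incubate 6 h at 37 C/5% CO2; step three, pin-transfer compounds; step four, incubate 17.5 h; step five, add CellTiter-Fluor and read fluorescence after 30 min.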

The nature of assay [8]: qHTS assay to identify small molecule antagonists of the estrogen related receptor signaling pathway with the pleiotropic PPARgamma coactivator (PGC) from Tox21 10K library (AID 1224841; call rule not given here; note: actives are mostly falling curves and most rising ones were filed inactive; nearly all actives have a fitted effect of over 50% in size). The method in brief: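 Antagonism in this quantitative HTS is taken from loss of luciferase signal in PGC/ERR cells. Cells (2,000/well) are treated with compounds in DMSO after a 6 h settling period and read by One-Glo luminescence after 18 h.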

A short description of assay [9]: qHTS assay to identify small molecule agonists of the estrogen related receptor signaling pathway with the pleiotropic PPARgamma coactivator (PGC) from Tox21 10K library (AID 1224842). Note: nearly all actives have a fitted effect of over 15% in size. The method, boiled down:
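PGC/ERR reporter cells (NTP line) were seeded 2,000 per well, rested 6 h at 37 C/5% CO2, then pin-dosed with compounds in DMSO for 18 h at 37 C; luciferase read by One-Glo luminescence after 30 min at room temperature.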

Assay [10] can be described thus: qHTS assay to identify small molecule agonists of the hypoxia (HIF-1) signaling pathway - cell viability counter screen (AID 1224844; calls by dose curve; note: nearly all actives have a fitted effect of over 50% in size). The method, boiled down:
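Tox21 10K compounds were added to HRE-bla ME-180 cells (0.5% dialyzed FBS) and incubated 17 hrs at 37C; ATP-based CellTiter-Glo luminescence then reported cell viability in the same wells.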

Assay [11] in a line: qHTS assay to identify small molecule agonists of H2AX (AID 1224845; active = well fitted activation curve with a large enough effect in the signal ratio in the repeat runs, not every such curve was filed as active; the % refers to the signal ratio). The method, boiled down:
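Wild-type CHO-K1 cells plated overnight, then exposed 3 hr at 37C to compounds at 15 concentrations (0.76% DMSO). Lysed, then HTRF anti-pH2AX(S139)-cryptate/anti-H2AX-d2 detection after 24 hr at room temperature; emissions 665 and 620 nm.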

A short description of assay [12]: qHTS assay to identify small molecule agonists of the hypoxia (HIF-1) signaling pathway (AID 1224846; active = well fitted activation curve with a large enough effect in the signal ratio in the repeat runs, not every such curve was filed as active; the % refers to the signal ratio). The method, boiled down:
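Steps: seed ME-180 HRE-bla cells (2,000/well, 0.5% dialyzed FBS); incubate 5 hrs at 37C; pin-transfer compounds or DMSO; incubate 17 hrs; add LiveBLAzer B/G substrate CCF4-AM; measure reporter activation by FRET.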

Assay [13] is described as follows: qHTS assay to identify small molecule agonists of H2AX - cell viability counter screen (AID 1224847; calls by dose curve; note: top concentration of the series differs between compounds; nearly all actives have a fitted effect of over 30% in size). The method, boiled down:
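CHO-K1 wt, 1000 cells/well, o/n 37C; cpds 15 conc, 3 h 37C, 0.76% DMSO; CellTiter-Glo, 30 min RT, luminescence.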

Assay [14] is described as follows: qHTS assay to identify small molecule antagonists of the estrogen related receptor (ERR) signaling pathway from Tox21 library (AID 1224848). Note: nearly all actives have a fitted effect of over 50% in size. The method, boiled down:
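Screening used an ERR reporter line supplied by NTP, exposed for 18 h at 37 C to library compounds delivered in DMSO. Signal was luciferase luminescence developed with ONE-Glo at room temperature for 30 min.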

Assay [15] is described as follows: qHTS assay to identify small molecule agonists of the estrogen related receptor (ERR) signaling pathway from Tox21 library (AID 1224849; calls by dose curve; note: nearly all actives have a fitted effect of over 15% in size). The following applies: ERR reporter cell line, ONE-Glo luciferase, 18 h; at 92.4 µM (top of the series) unless noted. The method, boiled down: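 Agonist signal is luciferase luminescence from an ERR reporter cell line treated 18 h at 37 C with DMSO-dissolved compounds, read 30 min after ONE-Glo addition at room temperature.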

A short description of assay [16]: qHTS RealTime-Glo MT Cell Viability Assay in HepG2 cells - 24 hour (AID 1224867). Note: nearly all actives have a fitted effect of over 50% in size. The method in brief: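 Tox21 10K library screened in qHTS format on HepG2 cells carrying RealTime-Glo reagents. Compounds were added after a 5 h preincubation, and the luminescent signal from continuous culture was measured repeatedly during 40 h treatment.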
Assay [17] can be described thus: qHTS RealTime-Glo MT Cell Viability Assay in HEK293 cells - 32 hour (AID 1224868). The method in brief: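 Luminescence generated by NanoLuc from substrate produced by living HEK293 cells served as the viability signal. Each value reflects the reading at its stated time point during continuous 40 h compound exposure at 37 C.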
The nature of assay [18]: A CellTox Green Cytotoxicity Assay to monitor cytotoxicity in HEK293 cells - 0 hour (AID 1224869). Note: nearly all actives have a fitted effect of over 50% in size. The method, boiled down:
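Cytotoxicity was tracked continuously in HEK293 cells by a DNA-binding dye excluded from viable cells. Compounds were transferred in DMSO 5 h after seeding; fluorescence was recorded at intervals up to 40 h.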

A short description of assay [19]: qHTS RealTime-Glo MT Cell Viability Assay in HepG2 cells - 40 hour (AID 1224870). Note: nearly all actives have a fitted effect of over 50% in size. The method, boiled down: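 HepG2 cells mixed with RealTime-Glo MT reagents (NanoLuc plus cell-permeant prosubstrate) were seeded at 600 cells/well, incubated 5 h at 37 C/5% CO2, then pinned with compounds in DMSO; nonlytic luminescence tracked viability during 40 h treatment.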
Assay [20] concerns the target Thyrotropin receptor (Homo sapiens) (UniProt P16473). As to the kind of experiment: qHTS assay to identify small molecule agonists of the thyroid stimulating hormone receptor (TSHR) signaling pathway (AID 1224843; calls by dose curve; note: nearly all actives have a fitted effect of over 45% in size). The method, boiled down: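 Cell line HEK293 with TSHR; density 800/well. Exposure 30 min RT. Readout HTRF cAMP (cAMP-d2/anti-cAMP-cryptate), 1 h RT before reading.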

A number with no mark means an inactive call. Inconclusive results are not listed. Active and inactive are the calls of the source. Unless noted, calls come from the whole dose curve; as a rule, active = well fitted curve in the direction sought with a large enough effect in the repeat runs; inconclusive = weak or mixed curves; inactive = no such curve, though single readings can be large; an effect the other way counts as inactive or inconclusive.
% is set by controls: 0 for no effect and ±100 for the full control effect.

Sequence of Thyrotropin receptor (Homo sapiens) (P16473 whole entry, looked up): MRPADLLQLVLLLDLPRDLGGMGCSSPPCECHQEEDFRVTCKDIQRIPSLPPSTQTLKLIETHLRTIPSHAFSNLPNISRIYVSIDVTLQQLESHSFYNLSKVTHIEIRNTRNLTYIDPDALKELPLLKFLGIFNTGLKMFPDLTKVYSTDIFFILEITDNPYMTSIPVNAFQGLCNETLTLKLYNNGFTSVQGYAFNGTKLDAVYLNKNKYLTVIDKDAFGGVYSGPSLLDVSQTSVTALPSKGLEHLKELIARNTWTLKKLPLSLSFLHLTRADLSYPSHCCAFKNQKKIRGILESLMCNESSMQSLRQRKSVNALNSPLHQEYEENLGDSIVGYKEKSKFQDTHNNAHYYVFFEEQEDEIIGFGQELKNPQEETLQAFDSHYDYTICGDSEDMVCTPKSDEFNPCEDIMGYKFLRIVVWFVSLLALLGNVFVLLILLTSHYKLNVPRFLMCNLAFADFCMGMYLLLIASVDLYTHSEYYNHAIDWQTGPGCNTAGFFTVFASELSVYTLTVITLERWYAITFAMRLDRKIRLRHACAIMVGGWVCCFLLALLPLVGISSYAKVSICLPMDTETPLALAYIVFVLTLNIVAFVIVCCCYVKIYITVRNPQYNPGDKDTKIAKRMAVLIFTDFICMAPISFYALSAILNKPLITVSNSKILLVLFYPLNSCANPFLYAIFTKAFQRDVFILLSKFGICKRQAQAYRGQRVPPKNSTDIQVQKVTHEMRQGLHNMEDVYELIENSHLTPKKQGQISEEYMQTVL
Sequence of Nuclear receptor subfamily 1 group I member 3 (Homo sapiens) (Q14994 whole entry, looked up): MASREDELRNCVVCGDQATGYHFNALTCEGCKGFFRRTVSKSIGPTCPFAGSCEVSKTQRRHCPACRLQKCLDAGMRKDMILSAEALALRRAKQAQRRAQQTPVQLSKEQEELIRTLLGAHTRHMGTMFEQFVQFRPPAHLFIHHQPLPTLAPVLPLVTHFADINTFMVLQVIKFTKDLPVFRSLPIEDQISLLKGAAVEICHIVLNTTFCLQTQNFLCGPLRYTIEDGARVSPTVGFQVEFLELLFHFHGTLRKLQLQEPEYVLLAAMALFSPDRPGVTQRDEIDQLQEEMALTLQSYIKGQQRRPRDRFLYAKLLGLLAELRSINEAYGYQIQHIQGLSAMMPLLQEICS
Sequence of Luciferin 4-monooxygenase (Photinus pyralis) (P08659 whole entry, looked up): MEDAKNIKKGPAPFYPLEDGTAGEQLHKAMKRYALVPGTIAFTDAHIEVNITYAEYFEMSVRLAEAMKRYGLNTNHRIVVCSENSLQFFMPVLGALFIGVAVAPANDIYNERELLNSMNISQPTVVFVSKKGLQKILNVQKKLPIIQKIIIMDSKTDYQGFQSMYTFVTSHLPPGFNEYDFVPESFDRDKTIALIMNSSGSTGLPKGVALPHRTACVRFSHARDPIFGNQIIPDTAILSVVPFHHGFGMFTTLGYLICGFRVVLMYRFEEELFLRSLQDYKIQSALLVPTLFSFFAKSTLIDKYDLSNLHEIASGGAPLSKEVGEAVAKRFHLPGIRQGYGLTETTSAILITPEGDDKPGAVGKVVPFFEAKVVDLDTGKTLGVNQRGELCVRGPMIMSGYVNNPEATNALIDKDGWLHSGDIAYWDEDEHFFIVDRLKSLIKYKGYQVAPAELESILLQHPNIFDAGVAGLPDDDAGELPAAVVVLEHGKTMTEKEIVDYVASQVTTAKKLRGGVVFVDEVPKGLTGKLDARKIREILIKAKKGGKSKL

Take `COc1nc(C)nc(NC(=O)NS(=O)(=O)c2ccccc2OCCCl)n1`: the Potency result in [1], in [2], in assay [3], in assay [4], in [5] and in assay [6] was “inactive” each time. Further, the Potency entry in assay [7], in [8], in assay [9], in assay [10], in assay [11] and in [13] was “inactive” each time. For the same compound, the Potency entry in assay [14], in assay [16], in assay [17], in [18] and in assay [19] was “inactive” in each case. Besides, in [12], the result was inactive. Besides, the activity change, positive = activation in assay [15] is -0.581%.

`O=C(O)CN(CCN(CC(=O)O)CC(=O)O)CCN(CC(=O)O)CC(=O)O`: the results for the viability change, negative = cytotoxic in assay [1], in [3] and in assay [7] were 4.74% [at 19 µM], -25% [at 19 µM] and 0.226% [at 19 µM], respectively. Further, the activity change, negative = inhibition in assay [2] is 2.77% [at 23.6 µM]. Also, the activity change, negative = cytotoxicity in [4] is -28.8% [at 19 µM]; in [10], -7.94% [at 15.8 µM]; in assay [13], 0.16% [at 31.6 µM]; in assay [16], 0.5% [at 15.8 µM]. Besides, the figures for the activity, negative = inhibition in assay [5], in assay [8] and in assay [14] were -23.7% [at 19 µM], 0.933% [at 19 µM] and 11.2% [at 19 µM], respectively. In addition, the figures for the activation in [6] and in assay [9] were -1.04% [at 19 µM] and 0.186% [at 19 µM], respectively. Besides, the activation (H2AX phosphorylation) in assay [11] is 1.06% [at 31.6 µM]. For the same compound, the activity change, positive = activation in assay [15] is 5.66% [at 19 µM]. Further, the cytotoxicity in assay [18] was 4.99% [at 15.8 µM]. The activity change, negative = cytotoxic in [19] was 0.22% [at 15.8 µM].

Turning to `CCCCCCn1c(=O)c2c(ncn2C)n(C)c1=O`, the Potency entry in [1], in assay [2], in assay [3], in assay [4], in [5] and in assay [6] was “inactive” throughout. Further, the Potency entry in assay [7], in assay [8], in assay [9], in assay [20], in assay [10] and in assay [11] was “inactive” in each case. The Potency entry in [13], in assay [14], in assay [16], in [17], in assay [18] and in assay [19] was “inactive” each time. Further, the compound was classed as inactive in assay [12]. Besides, in assay [15], the activity change, positive = activation is -1.88% [at 42.5 µM].

Regarding `COC(=O)c1ccc(OC)cc1`, the Potency result in assay [1], in assay [2], in assay [3], in assay [4], in [5] and in assay [6] was “inactive” each time. In addition, the Potency result in assay [7], in assay [8], in assay [9], in assay [10], in assay [11] and in [13] was “inactive” each time. Also, the Potency result in assay [14], in assay [16], in assay [17], in assay [18] and in [19] was “inactive” in each case. Also, the outcome in [12] was inactive. Besides, the activity change, positive = activation in assay [15] was 5.85%.

As for `CC(C)C(=O)OC/C=C/c1ccccc1`, the Potency result in [1], in assay [3], in assay [4], in assay [5], in [6] and in assay [7] was “inactive” throughout. The Potency entry in [8], in assay [9], in assay [20], in assay [10], in [11] and in assay [13] was “inactive” in each case. For the same compound, the Potency result in assay [14], in [16], in assay [17], in assay [18] and in [19] was “inactive” in each case. The Potency in assay [2] was 71 µM (active). The result in [12] was inactive. In addition, the activity change, positive = activation in [15] was 4.91%.

As for `CCCc1c2oc(C(=O)O)cc(=O)c2cc2c(=O)cc(C(=O)O)n(CC)c12`, the Potency result in assay [1], in [2], in [3], in [4], in assay [5] and in assay [6] was “inactive” in each case. For the same compound, the Potency result in [7], in assay [8], in assay [9], in assay [20], in assay [10] and in assay [11] was “inactive” each time. In addition, the Potency result in assay [13], in [14], in [16], in assay [17], in [18] and in assay [19] was “inactive” in each case. In assay [12], the result was inactive. The activity change, positive = activation in [15] is 1.31% [at 42.5 µM].

(Values after PubChem BioAssay (Tox21).)
